# JMJD2A Tudor inh = blocks the human JMJD2A Tudor domain; AlphaScreen JMJD2A-Tudor / H3K4me3 peptide binding; Potency, µM (series often up to 114 µM), inactives show top-dose activity change, negative = inhibition, most hits filed as inhibitors; hit rate 4.4% among 390,000; AID 504339; note: potency is the fitted concentration of half-maximal effect; % is set by controls: 0 for no effect and ±100 for the full control effect; nearly all actives have a fitted effect of over 50% in size
# PLK1 PBD block = blocks phosphopeptide binding to human PLK1 polo-box domain | P53350 | Plk1 PBD binding of FITC phosphopeptide, fluorescence polarization | Potency, µM, for the others: max response, negative = inhibition, actives largely listed as inhibitors | hit rate 2.8% among 360,000; note: potency is the fitted concentration of half-maximal effect; series mostly up to about 57 µM; % is set by controls: 0 for no effect and ±100 for the full control effect; nearly all actives have a fitted effect of over 65% in size
# Target sequence (P53350 whole entry, looked up, the tested form may be a part): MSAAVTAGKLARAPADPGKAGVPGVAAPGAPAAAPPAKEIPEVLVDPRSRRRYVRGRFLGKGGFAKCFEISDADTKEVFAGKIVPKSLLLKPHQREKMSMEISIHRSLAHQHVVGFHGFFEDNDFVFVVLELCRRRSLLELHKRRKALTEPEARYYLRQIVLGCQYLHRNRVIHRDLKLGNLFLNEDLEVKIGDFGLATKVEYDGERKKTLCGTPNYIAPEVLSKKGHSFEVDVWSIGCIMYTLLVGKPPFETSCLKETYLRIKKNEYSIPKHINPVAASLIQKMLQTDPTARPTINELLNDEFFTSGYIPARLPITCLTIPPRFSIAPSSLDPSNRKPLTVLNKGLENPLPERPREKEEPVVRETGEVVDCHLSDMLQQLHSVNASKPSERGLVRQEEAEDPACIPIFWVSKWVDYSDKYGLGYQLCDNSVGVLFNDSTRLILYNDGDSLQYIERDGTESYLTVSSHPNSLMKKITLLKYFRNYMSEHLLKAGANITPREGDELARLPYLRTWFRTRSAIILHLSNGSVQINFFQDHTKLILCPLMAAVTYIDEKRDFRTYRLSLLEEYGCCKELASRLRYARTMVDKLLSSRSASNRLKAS
# BAZ2B inh = BAZ2B (human) inhibition; AID 504333; AlphaScreen BAZ2B-H3K14Ac peptide displacement; hit rate 4.4% among 360,000; Potency, µM (highest dose often 114 µM), inactives show top-dose activity change, negative = inhibition, usual class: inhibitors; note: potency is the fitted concentration of half-maximal effect; % is set by controls: 0 for no effect and ±100 for the full control effect; nearly all actives have a fitted effect of over 60% in size
#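 In this displacement format the biotinylated H3(5-23) peptide acetylated at Lys14 serves as ligand at 50 nM, with BAZ2B at 50 nM in PBS pH 7.4 containing 0.01% Tween-20. Donor and acceptor beads are 10 ug/mL final.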
# HP1b binding inh = inhibitors of HP1-beta chromodomain binding to methylated histone tails; Potency, µM (doses to about 114 µM), without a hit: top-dose activity change, negative = inhibition, usual class: inhibitors; AID 540317; P83916; hit rate 0.56% among 390,000; AlphaScreen HP1-beta / biotin-H3K9me3 peptide binding; note: potency is the fitted concentration of half-maximal effect; nearly all actives have a fitted effect of over 70% in size
#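 Compound inhibition of the preformed complex between 50 nM HP1-beta and 50 nM biotinylated H3K9me3 peptide was read by AlphaScreen. Buffer was PBS pH 7.4 with 0.01% Tween-20. Incubations ran 30 min at room temperature, with 10 ug/mL donor/acceptor beads.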
# G9a inh = G9a (human) methyltransferase inhibition. Potency, µM (top dose mostly 102 µM), for the others: top-dose activity, negative = inhibition, actives largely listed as inhibitors. hit rate 8.8% among 350,000. G9a H3K9 monomethylation, AlphaScreen, 2 h. Q96KQ7; note: potency is the fitted concentration of half-maximal effect; % is set by controls: 0 for no effect and ±100 for the full control effect; nearly all actives have a fitted effect of over 75% in size
#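 Using a bead-based AlphaScreen, monomethylated H3K9 product from 2 h room-temperature reactions (G9a 20 nM, peptide 500 nM, SAM 20 uM) was detected with 0.5 ug/mL rabbit anti-H3K9me1 antibody.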
# PI5P4Ka inh = PI5P4K alpha (human) kinase inhibition | PI5P4Kalpha enzyme, ADP-Glo luminescence, 60 min; active compounds read low | max response, % | hit rate 1.2% among 330,000 | AID 652105; active = max response of -50% or lower; inconclusive = between -30% and -50%; inactive = -30% or higher; note: value at the top dose of about 77 µM; % is set by controls: 0 for no effect and ±100 for the full control effect
#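 ADP-Glo luminescence end-point after a 60 min room-temperature kinase reaction. PI5P4Kalpha and substrate in HEPES pH 7.4 buffer with EGTA, 0.1% CHAPS and 5% DMSO; ATP at 5 microM final.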
# Starred values were filed as active, the others as inactive; ? = inconclusive; . = no result given; [ ] = remark or other dose. Shown are actives, neighbours in structure and some others; about 12% of the full set was active somewhere. Unless noted, calls come from the whole dose curve; as a rule, active = well fitted curve in the direction sought with a large enough effect; inconclusive = small, poorly fitted or top-dose-only effect, or another doubt; inactive = no such curve, though single readings can be large; an effect the other way counts as inactive or inconclusive.
SMILES,JMJD2A Tudor inh,PLK1 PBD block,BAZ2B inh,HP1b binding inh,G9a inh,PI5P4Ka inh
Cc1c(C(=O)Nc2ccncc2)sc2nc(-c3ccccc3)cn12,?,-8%,?,30%,?,5
O=C(NNS(=O)(=O)c1ccccc1F)c1cc(-c2ccccc2)n[nH]1,-13%,-15%,-38%,11%,7%,0
C[C@@H]1C(=O)O[C@@H]1[C@@H](C)CO[Si](c1ccccc1)(c1ccccc1)C(C)(C)C,17%,.,.,43%,.,.
Cc1ccc2c(Cl)cc(Cl)c(OCC(=O)Nc3cccc(S(=O)(=O)N(C)C)c3)c2n1,-1%,0%,5%,36%,17%[59 µM],-3
Cc1onc(-c2ccccc2)c1-c1n[nH]c(=S)n1-c1ccccc1,63µM*,0%,.,-21%,.,-6
COC(=O)Nc1ccc(=O)n(Cc2c(Cl)cccc2Cl)c1,-12%,-10%,-24%,10%,71µM*,-7
COc1cc2c(cc1OC)n(CC(=O)c1ccc(F)cc1)c(=O)n1nc(CCn3nc(C)cc3C)nc21,0%,.,-2%,0%,10%[59 µM],.
COC(=O)c1cc(S(=O)(=O)N2CCCCC2)ccc1N1CCOCC1,-6%,-1%,4%,23%,50µM*,2
COc1ccc(-c2nn3c(-c4cc(C)[nH]n4)nnc3s2)cc1,-2%[57.1 µM],.,.,22%[57 µM],.,.
CC(=O)/C(=N\Nc1ccccc1)Sc1nncn1C,20µM*,-2%,?,18%,4µM*,-6
COC(=O)c1[nH]c(C)c(/C(O)=C2\C(=O)C(=O)N(CCN(C)C)C2c2ccccc2OC)c1C (configuration not stated),45µM*,-15%,-34%,18%,?,1
CCc1cc(OCCCCNCc2ccccc2)ccc1Cl,6.3µM*,-7%,?,25%,?,18
COC(=O)c1ccc(Cn2nnc3sc4c(c3c2=O)CCCC4)cc1,-9%,.,-9%,31%,-3%[59 µM],.
COc1cc(C(=O)O/N=C2/C=C(C)C(=O)C=C2C)cc(OC)c1OC,-13%,?,-9%,61%,-11%[59 µM],0
COc1cc(CNCCc2c[nH]c3ccccc23)ccc1OCc1ccccc1F,40µM*,-5%,35µM*,?,17%[0.501 µM],.
CCOC(=O)C1CCN(C(=O)Nc2ccc3nc(-c4ccco4)c(-c4ccco4)nc3c2)CC1,79µM*,12µM*,11µM*,40µM*,1.6µM*,-70*
CCOc1ccc(-c2cc(C(=O)NCc3ccccc3)[nH]n2)c(C)c1,.,-11%,.,.,.,-7
COC(=O)[C@@]1(Cc2ccc(OC)cc2)[C@H]2c3cc(C(=O)N(C)C)[nH]c3C[C@H]2CN1C(=O)c1ccccc1,-30%,-2%,56µM*,13%,50µM*,3
Nc1ncnc2oc(-c3ccoc3)c(-c3ccco3)c12,50µM*,.,.,56µM*,.,.
O=C(Nc1ccc(S(=O)(=O)N2CCOCC2)cc1)c1ccc(Cl)c([N+](=O)[O-])c1,?,27µM*,.,-9%,.,-6
Cc1onc(-c2ccccc2)c1C(=O)NC(=S)NNC(=O)c1ccc(O)cc1,?,-10%,3%,-7%,4%[59 µM],-20
COc1ccc(NC(=O)CCS(=O)(=O)c2ccc3c(c2)oc(=O)n3C)cc1,-30%,?,50µM*,14%,8%,-28
COc1ccc(Cn2nnc3c(=O)[nH]c(C4CCN(S(=O)(=O)c5ccc(C)cc5)CC4)nc32)cc1,-23%,1%,-30%,53%,-5%,4
COc1ccccc1NS(=O)(=O)c1cc(NC(=S)NCCN2CCOCC2)ccc1N1CCOCC1,?,5.3µM*,?,?,10µM*,-14
CC(C)Sc1nc2[nH]ncc2c(=O)[nH]1,-2%,-10%,-29%,32%,35µM*,6
SMILES,JMJD2A Tudor inh,PLK1 PBD block,BAZ2B inh,HP1b binding inh,G9a inh,PI5P4Ka inh
O=C(Cc1ccc(Cl)cc1)Nc1cccc(S(=O)(=O)N2CCCCC2)c1,6%,11%,-7%,36%,4%[59 µM],0
O=S(=O)(NCc1nnc2ccccn12)c1ccc(Cl)cc1,-2%,4%,7%,49%,-8%[59 µM],9
O=[N+]([O-])c1ccc(/C=N/n2c(CO)nc3ccccc32)s1,-26%,-9%,-8%,5%,-7%[59 µM],-19
O=C(CSc1nnc(NC(=O)C2CC2)s1)Nc1ccccc1C(F)(F)F,2%,-1%,-20%,41%,26%,2
Cc1cccc(NC(=S)NC(=O)c2ccc(Br)o2)c1C,2%,-3%,?,5%,-10%[59 µM],-9
Nc1cccc2nc3ccccc3cc12,0%,-3%,7%,26%,-20%[59 µM],0
CC(=O)Nc1ccc(CC(=O)NCCC(c2ccccc2)c2ccccc2)cc1,-19%,-17%,-12%,-25%,17%,-1
Cc1ccc(CNC(=O)c2cc(=O)c3cc(C)cc(C)c3o2)cc1,-12%,.,-8%,27%,-36%[59 µM],.
CN(C)S(=O)(=O)c1ccc(C(=O)Nc2ccc3nc(N4CCOCC4)sc3c2)cc1,-9%,-2%,.,13%,.,5
O=C(O)c1ccc(N=NN2CCCCC2)cc1,0%,-6%,?,24%,35µM*,-2
COc1cccc(N2C(C(C)=O)=NN(c3ccccc3)C2c2ccc(N3CCOCC3)cc2)c1 (configuration not stated),-14%[57.1 µM],-16%,8%,72%,45%[59 µM],2
Cc1cc(C)c2nc(N3CCCC(C(=O)NCc4ccccc4F)C3)sc2c1 (configuration not stated),5%,.,-2%,27%,1%[59 µM],.
CCOC(=O)CN1CC23C=CC(O2)C(C(=O)N2CCN(c4ccc(F)cc4)CC2)C3C1=O (configuration not stated),-21%,-9%,-2%,22%,-50%,3
CCCn1c(SCC(=O)N2CC(=O)Nc3ccccc32)nc2ccccc21,-20%,?,8%,9%,32µM*,-2
Cc1cc(C)c(C)c(OCCn2ccnc2)c1,-25%,-17%,-39%,41%,?,0
O=C(CSc1n[nH]c(-c2ccncc2)n1)Nc1ccccc1C(F)(F)F,-34%,-18%,5%,4%,25µM*,3
N#CCCn1cnc2c(=S)nc[nH]c21,35µM*,-11%,-33%,7%,?,.
CCOc1ccc2nc(SCC(=O)NC(=O)NCc3ccco3)[nH]c2c1,-20%,-5%,?,6%,50µM*,?
O=C(CNC(=O)c1ccco1)OCC(=O)c1ccc2c(c1)CCCC2,-25%,-19%,-3%[57.1 µM],1%,50µM*,.
COc1nc(-c2ccccc2)c2cc(C)ccc2n1,?,21µM*,11%,4%,.,-9
COc1ccc(C2CC(c3ccccc3)=NN2C(=O)CN2CCN(Cc3ccccc3)CC2)cc1 (configuration not stated),79µM*,-5%,35µM*,-31%,?,-4
CCOc1ccccc1CN1CCN(Cc2[nH]c3ccccc3c2C)CC1CCO (configuration not stated),?,-20%,-31%,-11%,71µM*,2
O=C(NCC1CCCN1S(=O)(=O)c1cccs1)C(=O)Nc1ccccc1Cl (configuration not stated),-8%,-4%,10%,28%,-32%,-5
CN(C)c1ccc(C(=O)/C=C/c2ccccc2)cc1,-5%,1%,0%,34%,2%,11
